Screening results deposited in PubChem by National Center for Advancing Translational Sciences (NCATS).
In the library only some 11% were active in any assay of this set; here they are far more common.
Tau fluor cs = counter-screen for tau fibril formation inhibitors. tau K18 P301L Alexa594 fluorescence, heparin fibrillization. Potency, µM (highest dose often 57.7 µM), for inactives: top-dose activity change, negative = decrease. 280,000 tested, 0.93% active; also: potency is read from the fitted curve at half-maximal effect; nearly all actives have a fitted effect of over 55% in size
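Human tau K18 P301L (15 uM unlabeled, 0.24 uM Alexa 594-labeled) in 100 mM sodium acetate pH 7 with 20 uM heparin, 6 hr at 37 C. ThT 30 uM added, 1 hr ambient; Alexa 594 FP and total fluorescence read at 555/632 nm.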
G9a block = blocks human histone lysine methyltransferase G9a; Q96KQ7; G9a H3K9 monomethylation, AlphaScreen, 2 h; Potency, µM (series often up to 102 µM), for the others: at the highest dose activity, negative = inhibition, actives largely listed as inhibitors; 350,000 tested, 8.8% active; AID 504332; also: potency is read from the fitted curve at half-maximal effect; nearly all actives have a fitted effect of over 75% in size
Target sequence (Q96KQ7 913-1193 limits assumed): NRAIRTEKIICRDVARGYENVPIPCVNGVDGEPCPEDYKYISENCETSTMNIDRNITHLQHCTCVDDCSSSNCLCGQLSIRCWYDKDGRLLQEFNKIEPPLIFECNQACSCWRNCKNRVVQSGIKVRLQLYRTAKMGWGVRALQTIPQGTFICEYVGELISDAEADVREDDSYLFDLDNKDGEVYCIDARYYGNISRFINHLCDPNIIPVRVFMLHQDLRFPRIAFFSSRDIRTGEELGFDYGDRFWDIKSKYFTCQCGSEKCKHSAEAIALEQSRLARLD
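Using a bead-based AlphaScreen, monomethylated H3K9 product from 2 h room-temperature reactions (G9a 20 nM, peptide 500 nM, SAM 20 uM) was detected with 0.5 ug/mL rabbit anti-H3K9me1 antibody.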
Sfp PPTase inh = blocks B. subtilis Sfp PPTase activity | Potency, µM, inactives show largest response in the series, negative = inhibition, actives largely listed as inhibitors | Q9F4F7 | 310,000 tested, 3.5% active | Biochemical Sfp PPTase activity, qHTS;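 also: the enzyme is Sfp with the accession as filed and its product quenches rhodamine fluorescence; potency is read from the fitted curve at half-maximal effect; 0% = enzyme reaction without inhibitor and -100% = no enzyme wells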
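With Hepes-Na pH 7.6 buffer containing 10 mM MgCl2, Sfp (15 nM) modified BHQ-2-YbbR (12.5 uM) using rhodamine-CoA (5 uM). Two reads 30 minutes apart at 525/598 nm yielded each well's rate.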
Tau FP inhib = inhibitors of human tau fibril formation; P10636; K18 P301L tau heparin fibrillization, Alexa594 FP, 6 h; Potency, µM (titrated, usually from 57.7 µM), without a hit: top-dose activity, negative = inhibition, most hits filed as inhibitors; 280,000 tested, 0.39% active; AID 1468; also: potency is read from the fitted curve at half-maximal effect; nearly all actives have a fitted effect of over 55% in size
Target sequence (P10636 561-689 P618L limits assumed): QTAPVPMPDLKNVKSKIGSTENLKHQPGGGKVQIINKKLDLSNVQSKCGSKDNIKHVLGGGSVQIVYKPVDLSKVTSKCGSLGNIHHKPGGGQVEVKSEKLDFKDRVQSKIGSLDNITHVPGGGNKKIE
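K18 P301L tau (15 uM unlabeled/0.24 uM Alexa 594-labeled, final) + compound + heparin 20 uM final; 100 mM NaOAc pH 7; 6 hr 37 C; ThT 30 uM final added, 1 hr RT; FP ex 555/em 632 nm.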
FBPA coupling cs = inhibits coupling enzyme system, counter-screen for aldolase hits; coupling enzyme system counterscreen, AmpLite Red fluorescence; activity change, negative = inhibition, % at 58.2 µM, hits read low; 290,000 tested, 0.67% active; in the data active = activity change below about -30%
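Activity here indicates interference with the coupling reaction, not aldolase inhibition. Compounds at 57.5 uM final met coupling enzymes for 10 min at RT; substrate and AmpLite Red detection followed, with a 525/598 nm fluorescence read after 20 min.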
Tau fibril ThT = blocks human tau fibril formation measured by thioflavin T | recombinant tau K18 P301L, heparin-induced fibrillization, ThT fluorescence | Potency, µM (top dose mostly 57.4 µM), inactives show at the highest dose activity, negative = inhibition, most hits filed as inhibitors | 270,000 tested, 2.1% active | AID 1460; also: potency is read from the fitted curve at half-maximal effect; nearly all actives have a fitted effect of over 55% in size
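Using a mix of unlabeled (15 uM) and Alexa 594-labeled (0.24 uM) tau K18 P301L, heparin-triggered fibrillization over 6 hr at 37 C was scored by ThT fluorescence.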
An asterisk follows results filed as active; ? = inconclusive; nt = no result shown; [ ] = another dose, or the depositor's remark. Unless noted, calls follow the shape of the dose curve; as a rule, active = well fitted curve in the direction sought with a large enough effect; inconclusive = small, poorly fitted or top-dose-only effect, or another doubt; inactive = no such curve, though single readings can be large; an effect the other way counts as inactive or inconclusive. Unless noted, % is scaled to controls: 0 for no effect and ±100 for the full control effect.

SMILES	Tau fluor cs	G9a block	Sfp PPTase inh	Tau FP inhib	FBPA coupling cs	Tau fibril ThT
COC(=O)NC(C(=O)OC)(C(=O)OC)c1ccccc1	4%	nt	0%	11%	5	7%
Cc1ccc(-c2nnn(CC(=O)N(Cc3ccccc3F)C(C(=O)NC3CCCC3)c3ccncc3)n2)o1 (centres undefined)	-2%	25µM*	28µM*	7%	-4	-6%
CC1=NN(c2ccccc2)C(=O)C1(C)C	1%	-1%[59 µM]	13%	-3%	-2	-3%
CC(C)Cc1nnc(NC(=O)Cc2cccs2)s1	-16%	45µM*	-22%	4%	1	?
COc1cc(-c2noc(CCC(=O)Nc3cccnc3)n2)cc(OC)c1OC	-2%	35µM*	?	-3%	-4	-4%
c1cc(Nc2cccc3nccnc23)c2nccnc2c1	-28%	?	4%	-3%	0	5µM*
Oc1c(Br)cc(Br)cc1CNn1cnnc1	nt	nt	7%	nt	1	nt
Cc1oc(-c2ccccc2)cc1C(=O)Nc1cccc(/C=C\C(=O)O)c1	-11%	45µM*	-2%	2%	8	-10%
COc1cc(OC)c(NC(=O)CCCn2nc(C)c3sc4ccccc4c3c2=O)cc1Cl	?	14µM*	nt	1%	nt	?
COc1cccc(C(=O)Oc2ccccc2/C=C\C(=O)c2cc3ccccc3o2)c1	-5%	11µM*	?	-6%	-4	1%
COCCNC(=O)COc1ccc(Br)cc1Cl	-1%	-3%[12.7 µM]	4%	1%	1	-4%
CCCCN(C)CCNC(=O)c1nn(-c2ccc(OC)c(Cl)c2)c(=O)c2c1c1ccccc1n2C	?	1%[59 µM]	nt	?	nt	-4%
CS(=O)(=O)N1CCc2cc(-c3csc(NCC4CCCO4)n3)ccc21 (centres undefined)	-22%	5.6µM*	50µM*	?	-11	?
CC1(C(=O)OCC(=O)NCCNC(=O)COC(=O)C2(C)CC2(Cl)Cl)CC1(Cl)Cl (centres undefined)	nt	19%	6%	nt	nt	nt
Cc1ccc(N(C)S(=O)(=O)c2ccc3c(c2)NC(=O)C(C)S3)cc1 (centres undefined)	nt	nt	2%	nt	nt	nt
CCCOc1cccc(C2C(C(=O)c3ccco3)=C(O)C(=O)N2CCN(CC)CC)c1 (centres undefined)	-1%	?	0%	-1%	2	-6%
Cc1cc(C(=O)N(C)Cc2c(F)cccc2Cl)c2ccccc2n1	nt	15%	22%	nt	-1	nt
CCCOc1ccc(C(=O)NC(=S)NCc2cccnc2)cc1	-2%	45µM*	-2%	3%	0	?
O=S(=O)(c1ccccc1)N1CCC2(CCN(c3ccccc3)CC2)CC1	nt	-2%[12.7 µM]	-7%	nt	0	nt
CC1CC(c2ccccc2)NS(=O)(=O)O1 (centres undefined)	nt	15%	13%	nt	3	nt
O=C1c2ccccc2C(=O)N1c1cccc(-c2nc3ccccc3o2)c1	3%	15%[12.7 µM]	7%	5%	-1	4%
COc1ccc(C(=O)Nc2cccnc2Cl)cc1OC	nt	8%	3%	nt	0	nt
COCCN(C(=S)Nc1ccc(OC)c(Cl)c1)C1CCN(C(C)C)CC1	-26%	?	40µM*	15%	0	-22%
COc1ccc(-c2nc(SCC(=O)Nc3ccc4c(c3)OCO4)c(-c3ccc(OC)cc3)[nH]2)cc1	?	13µM*	nt	3%	nt	-10%
COc1cccc(C2NC(=S)NC(C)=C2C(=O)c2ccccc2)c1OC (centres undefined)	16%	22µM*	8%	13%	6	13%
SMILES	Tau fluor cs	G9a block	Sfp PPTase inh	Tau FP inhib	FBPA coupling cs	Tau fibril ThT
CN1CCN(C(c2ccc(C(F)(F)F)cc2)c2ccc3cccnc3c2O)CC1 (centres undefined)	nt	7.9µM*	-2%	nt	-1	nt
CCc1ccccc1N(CC)C(=O)Cn1nc(Cc2ccncc2)c2ccccc2c1=O	-2%	-28%[59 µM]	nt	6%	nt	-8%
O=C(O)C(=O)Cc1c[nH]c2ccccc12	?	25µM*	?	?	-8	?
COC(=O)[C@@]1(Cc2ccc(F)cc2)[C@H]2c3cc(C(=O)N4CCCC4)n(Cc4ccc(C(F)(F)F)nc4)c3C[C@H]2CN1C(=O)c1ccccc1	-13%	50µM*	-2%	-2%	-5	-22%
C/C=C(\C)CN1CCN(c2cccc(C)c2C)CC1	-2%	-29%[59 µM]	-3%	4%	8	-6%
CCOc1ccc(CN(C)CC(=O)Nc2cccc(S(=O)(=O)N(C)c3ccccc3)c2)cc1	-22%	5µM*	-18%	7%	1	-13%
CCCC(c1nnnn1C(C)(C)CC)N1CCN(C2CCCC2)CC1 (centres undefined)	-8%	89µM*	6%	2%	2	-12%
O=C1Nc2ccccc2/C1=C/C(=O)c1cccs1	-26%	?	45µM*	3%	-4	18µM*
COc1cc(C(=O)OCC(=O)c2c[nH]c3ccccc23)ccc1OCC(=O)N1CCOCC1	?	?	1%	0%	4	?
O=C1NN(c2ccccc2)C(=O)/C1=C\c1ccccc1OCC(=O)N1CCOCC1	-15%	45µM*	?	-5%	nt	?
CN(C)c1ccc(NC(=O)c2sc(SCC(=O)Nc3nccs3)nc2N)cc1	14µM*[quencher]	?	-10%	11%	-1	4µM*
Cc1cc(C)cc(-n2c(SCC(=O)NCc3ccc4c(c3)OCO4)nc3ccccc3c2=O)c1	-17%	31%[59 µM]	-5%	-8%	-2	-8%
CN(C(=O)CSc1nnc(-c2c[nH]c3ccccc23)n1C1CC1)C1CCS(=O)(=O)C1 (centres undefined)	nt	20%[59 µM]	nt	nt	nt	nt
Oc1c(/C=N/Nc2cccc3cccnc23)ccc2ccccc12	?	?	-7%	9%	-6	?
Cc1ccc(NC(=O)CN2C(=O)N/C(=C\c3cccn3-c3cccc(C(=O)O)c3)C2=O)cc1	0%	8.9µM*	40µM*	4%	0	-13%
COCCn1c(-c2ccccc2)cnc1SCC(=O)Nc1cccc2ccccc12	2%	32µM*	-15%	3%	0	5%
COc1ccc(C(=O)NC(C)c2nnc(SCc3ccc(Cl)c(Cl)c3)n2C)cc1 (centres undefined)	-15%	32µM*	-9%	-3%	1	-10%
COc1ccc(-c2cc(C(=O)Nc3sc4c(c3C#N)CCCC4)c3ccccc3n2)cc1	-2%	15%[59 µM]	9%	-7%	2	1%
CCOC(=O)c1cc(-c2ccc(C)o2)n[nH]1	6%	?	4%	4%	2	-5%
